Assay [1] can be described thus: NCI Yeast Anticancer Drug Screen. Data for the rad50 strain (AID 155).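 Also: 0% = growth of vehicle-only cultures of the same strain.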 Particulars: S. cerevisiae rad50 strain growth inhibition, hits give high values. A digest of the protocol:
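Cells are treated with compound, grown, and their growth is then scored against vehicle-only cultures of the same repair-deficient yeast strain.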

A short description of assay [2]: NCI Yeast Anticancer Drug Screen. Data for the mec2-1 strain (AID 157). Particulars: S. cerevisiae mec2-1 strain, hits give high values. Put shortly:
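Readout is yeast growth inhibition, normalised to vehicle-treated controls, in the mec2-1 strain exposed to compound.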

Assay [3] is described as follows: NCI Yeast Anticancer Drug Screen. Data for the sgs1 mgt1 strain (AID 161).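 Also: 0% = growth of cultures given vehicle only.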 Conditions: S. cerevisiae sgs1 mgt1 strain, hits give high values. A digest of the protocol: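 Yeast cells carrying a defined DNA-repair defect were exposed to test compounds. Growth inhibition was measured relative to vehicle-treated controls.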
Assay [4] can be described thus: NCI Yeast Anticancer Drug Screen. Data for the cln2 rad14 strain (AID 165).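 Also: 0% = growth equal to vehicle treated cultures.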 Particulars: S. cerevisiae cln2 rad14 strain, hits give high values. Put shortly:
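Relative to vehicle controls, growth inhibition of compound-treated cln2 rad14 yeast was recorded.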

Assay [5] is described as follows: NCI Yeast Anticancer Drug Screen. Data for the bub3 strain (AID 167). Conditions: S. cerevisiae bub3 mutant strain, hits give high values. Put shortly: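 Part of a panel of yeast mutants defective in DNA damage repair or cell cycle regulation. Each strain is grown with compound, and inhibition is calculated relative to solvent-treated cultures.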
Assay [6] is described as follows: NCI Yeast Anticancer Drug Screen. Data for the mlh1 rad18 strain (AID 175). Conditions: S. cerevisiae mlh1 rad18 strain growth inhibition, hits give high values. A digest of the protocol:
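Test agents were incubated with a yeast strain of defined genotype (DNA damage repair defect). Inhibition of growth was derived by comparison with vehicle-exposed cultures.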

Setting [7] is: at 5.0 µM (retest, dose inferred, filed as 0.5).
Where [8] appears, read: at 50.0 µM (retest, dose inferred, filed as 5.0).

About 79,000 compounds went through this panel and 15% of them were active in at least one assay; those are over-represented in the sample as a whole. Unmarked numbers belong to inactive results. The source made the active and inactive calls. Rule as the data show it: active = growth inhibition above about 70%; inactive = the rest.

For the molecule `c1ccc(-c2cc(Nc3ccc4c(c3)OCO4)c3cc(C4CCCCC4)ccc3n2)cc1`, the growth inhibition is 10% in assay [1] (setting [7]); 95% (active) in assay [1] (setting [8]); 79% (active) in assay [1] (at 50.0 µM); 6% in assay [2] (setting [7]); 96% (active) in assay [2] (setting [8]); 83.9% (active) in assay [2] (at 50.0 µM). Also, the growth inhibition in assay [3] (setting [7]) is 27%; in assay [3] (setting [8]), 97% (active); in assay [3] (at 50.0 µM), 96.7% (active); in assay [4] (setting [7]), -8%; in assay [4] (setting [8]), 93% (active); in assay [4] (at 50.0 µM) it was 60.4%. Further, the growth inhibition in assay [5] (setting [7]) is 4%; in assay [5] (setting [8]), 96% (active); in assay [5] (at 50.0 µM), 41.2%; in assay [6] (setting [7]) it was 7%; in assay [6] (setting [8]), 94% (active); in assay [6] (at 50.0 µM) it was 98.2% (active).

Consider `OC1OCC(OCc2ccccc2)C(OCc2ccccc2)C1OCc1ccccc1` (configuration not stated), for which the growth inhibition is -4% in assay [1] (setting [7]); 61% in assay [1] (setting [8]); 97.4% (active) in assay [1] (at 50.0 µM); -25% in assay [2] (setting [7]); 59% in assay [2] (setting [8]); 96.9% (active) in assay [2] (at 50.0 µM). Moreover, the growth inhibition in assay [3] (setting [7]) is -3%; in assay [3] (setting [8]), 68%; in assay [3] (at 50.0 µM), 96.7% (active); in assay [4] (setting [7]), -3%; in assay [4] (setting [8]), 59%; in assay [4] (at 50.0 µM), 81.5% (active). The growth inhibition is -5% in assay [5] (setting [7]); 51% in assay [5] (setting [8]); 97.7% (active) in assay [5] (at 50.0 µM); 10% in assay [6] (setting [7]); 86% (active) in assay [6] (setting [8]); 98.5% (active) in assay [6] (at 50.0 µM).

As to `CCc1nc2c(O)ccc(O)c2nc1C`, the growth inhibition was -137% in assay [1] (setting [7]); 33% in assay [1] (setting [8]); 72.3% (active) in assay [1] (at 50.0 µM); -43% in assay [2] (setting [7]); -11% in assay [2] (setting [8]); 62.9% in assay [2] (at 50.0 µM). Besides, the growth inhibition in assay [3] (setting [7]) is -50%; in assay [3] (setting [8]), 37%; in assay [3] (at 50.0 µM) it was 65%; in assay [4] (setting [7]), -55%; in assay [4] (setting [8]), -10%; in assay [4] (at 50.0 µM), 59.4%. Further, the growth inhibition is -63% in assay [5] (setting [7]); 17% in assay [5] (setting [8]); 84.2% (active) in assay [5] (at 50.0 µM); -107% in assay [6] (setting [7]); 2% in assay [6] (setting [8]); 90.3% (active) in assay [6] (at 50.0 µM).

With `c1ccc([P+](Cc2ccc(C[P+](c3ccccc3)(c3ccccc3)c3ccccc3)s2)(c2ccccc2)c2ccccc2)cc1`, the growth inhibition was 35% in assay [1] (setting [7]); 90% (active) in assay [1] (setting [8]); 80% (active) in assay [1] (at 50.0 µM); 33% in assay [2] (setting [7]); 96% (active) in assay [2] (setting [8]); 80.3% (active) in assay [2] (at 50.0 µM). Besides, the growth inhibition in assay [3] (setting [7]) is 37%; in assay [3] (setting [8]) it was 98% (active); in assay [3] (at 50.0 µM), 80.7% (active); in assay [4] (setting [7]), 17%; in assay [4] (setting [8]), 77% (active); in assay [4] (at 50.0 µM), 67.4%. The growth inhibition in assay [5] (setting [7]) was 47%; in assay [5] (setting [8]), 96% (active); in assay [5] (at 50.0 µM) it was 81% (active); in assay [6] (setting [7]) it was 43%; in assay [6] (setting [8]), 96% (active); in assay [6] (at 50.0 µM), 75.8% (active).

Consider `COc1cc(O)c2c(=O)c3cccc(C)c3[nH]c2c1`, for which the growth inhibition in assay [1] (setting [7]) was 8%; in assay [1] (setting [8]), 73% (active); in assay [1] (at 50.0 µM) it was 2.6%; in assay [2] (setting [7]) it was -17%; in assay [2] (setting [8]), 28%; in assay [2] (at 50.0 µM), 54.9%. Also, the growth inhibition in assay [3] (setting [7]) is 3%; in assay [3] (setting [8]), 41%; in assay [3] (at 50.0 µM), 46.1%; in assay [4] (setting [7]), 14%; in assay [4] (setting [8]), 37%; in assay [4] (at 50.0 µM), 49.4%. Besides, the growth inhibition was 2% in assay [5] (setting [7]); 54% in assay [5] (setting [8]); 62.6% in assay [5] (at 50.0 µM); 2% in assay [6] (setting [7]); 54% in assay [6] (setting [8]); 70% (active) in assay [6] (at 50.0 µM).

On to `COc1ccc(/C=N/N=c2\[nH][nH]/c(=N\N=C\c3ccc(OC)c4ccccc34)c3ccccc23)c2ccccc12`, for which the growth inhibition in assay [1] (setting [7]) is 15%; in assay [1] (setting [8]), 34%; in assay [1] (at 50.0 µM), 57.6%; in assay [2] (setting [7]) it was 0%; in assay [2] (setting [8]) it was 59%; in assay [2] (at 50.0 µM), 47.5%. In addition, the growth inhibition in assay [3] (setting [7]) is 4%; in assay [3] (setting [8]), 76% (active); in assay [3] (at 50.0 µM), 86.9% (active); in assay [4] (setting [7]), -7%; in assay [4] (setting [8]) it was 28%; in assay [4] (at 50.0 µM), 37.6%. Further, the growth inhibition in assay [5] (setting [7]) was 0%; in assay [5] (setting [8]), 78% (active); in assay [5] (at 50.0 µM), 33.4%; in assay [6] (setting [7]) it was 12%; in assay [6] (setting [8]) it was 85% (active); in assay [6] (at 50.0 µM) it was 65%.

On to `C[N+]1(c2ccccc2)C=C(c2ccccc2)SC1=S` (configuration not stated), for which the growth inhibition in assay [1] (setting [7]) was 7%; in assay [1] (setting [8]), 86% (active); in assay [1] (at 50.0 µM), 67.8%; in assay [2] (setting [7]), 25%; in assay [2] (setting [8]), 68%; in assay [2] (at 50.0 µM) it was 20.6%. For the same molecule, the growth inhibition in assay [3] (setting [7]) was -8%; in assay [3] (setting [8]), 36%; in assay [3] (at 50.0 µM) it was 60.5%; in assay [4] (setting [7]) it was 1%; in assay [4] (setting [8]) it was 10%; in assay [4] (at 50.0 µM), 23.4%. For the same molecule, the growth inhibition is 13% in assay [5] (setting [7]); 67% in assay [5] (setting [8]); 54.8% in assay [5] (at 50.0 µM); 12% in assay [6] (setting [7]); 75% (active) in assay [6] (setting [8]); 74.8% (active) in assay [6] (at 50.0 µM).

For `CC(C)SC(=S)Nc1cc(Cl)c(Cl)cc1Cl`, the growth inhibition was 7% in assay [1] (setting [7]); 85% (active) in assay [1] (setting [8]); 99.5% (active) in assay [1] (at 50.0 µM); 6% in assay [2] (setting [7]); 86% (active) in assay [2] (setting [8]); 99.5% (active) in assay [2] (at 50.0 µM). Besides, the growth inhibition in assay [3] (setting [7]) is 10%; in assay [3] (setting [8]), 98% (active); in assay [3] (at 50.0 µM), 99.5% (active); in assay [4] (setting [7]), -14%; in assay [4] (setting [8]) it was 91% (active); in assay [4] (at 50.0 µM) it was 99.3% (active). Besides, the growth inhibition in assay [5] (setting [7]) is -4%; in assay [5] (setting [8]) it was 49%; in assay [5] (at 50.0 µM), 98.9% (active); in assay [6] (setting [7]) it was 1%; in assay [6] (setting [8]) it was 92% (active); in assay [6] (at 50.0 µM), 99.3% (active).

Take `C=C1CC23CCC4C(C)(C(=O)O)CCCC4(C)C2CCC1C3` (configuration not stated): the growth inhibition in assay [1] (setting [7]) was 27%; in assay [1] (setting [8]), 98% (active); in assay [1] (at 50.0 µM), 90.5% (active); in assay [2] (setting [7]), 40%; in assay [2] (setting [8]), 98% (active); in assay [2] (at 50.0 µM) it was 91% (active). Further, the growth inhibition in assay [3] (setting [7]) was 18%; in assay [3] (setting [8]), 97% (active); in assay [3] (at 50.0 µM), 90% (active); in assay [4] (setting [7]), 19%; in assay [4] (setting [8]) it was 97% (active); in assay [4] (at 50.0 µM), 87.2% (active). Further, the growth inhibition in assay [5] (setting [7]) is 13%; in assay [5] (setting [8]), 97% (active); in assay [5] (at 50.0 µM), 89.3% (active); in assay [6] (setting [7]), 49%; in assay [6] (setting [8]) it was 98% (active); in assay [6] (at 50.0 µM), 82% (active).
